MOR-DOR ag: OPRM1-OPRD1 heterodimerization agonism; P35372+P41143; cells, luminescence; activation, % at 9.3 µM; hit rate 0.3% among 340,000; AID 504326; in the data active means activation above about 18%;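 further: 0% = vehicle-treated cells and 100% = reference agonist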
MIN6 prolif-1: inducers of beta-cell replication in MIN6 cells; MIN6 cells proliferation, ATPlite luminescence, 48 h; cells starved in 0.2% serum; 100% = growth in 10% serum; proliferation, % at 10 µM; hit rate 0.29% among 330,000; AID 2380;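 active means compounds whose signal lies at least 3.5 SD above the mean of all wells on their plate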;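 further: 0% = DMSO-treated cells in low-serum medium and 100% = 10% serum control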
V-ATPase pH: yeast V-ATPase proton transport regulation by pHLuorin; S. cerevisiae, pHLuorin cytosolic pH fluorescence; response, % at 10 µM; hit rate 0.37% among 350,000; in the data active means response mostly above about 7.3%, no sharp cut-off; inactive means mostly below about 5.4%; further: actives read high
HTR5A inv ctr: inverse agonist of human HTR5A in OPRM1-OPRD1 counter-screen. AID 504634. HTR5A cell line, luminescence, inverse agonism. P47898. inhibition, % at 9.3 µM. hit rate 0.083% among 340,000; in the data active means inhibition mostly above about 23%, no sharp cut-off; inactive means mostly below about 18%;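 further: 0% = cells with DMSO and 100% = no-cell wells with DMSO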
Target sequence (P47898 whole entry, looked up): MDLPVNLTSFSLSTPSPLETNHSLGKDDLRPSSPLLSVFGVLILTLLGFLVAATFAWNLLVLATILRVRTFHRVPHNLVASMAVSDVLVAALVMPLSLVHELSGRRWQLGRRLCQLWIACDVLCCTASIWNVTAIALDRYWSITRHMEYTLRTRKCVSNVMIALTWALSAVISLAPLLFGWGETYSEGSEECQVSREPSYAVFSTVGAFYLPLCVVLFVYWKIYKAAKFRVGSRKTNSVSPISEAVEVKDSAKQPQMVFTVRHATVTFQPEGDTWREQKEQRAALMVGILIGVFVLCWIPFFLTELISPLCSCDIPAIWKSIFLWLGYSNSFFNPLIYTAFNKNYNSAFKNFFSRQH
HTR5A ag: HTR5A agonism, opioid heterodimer counter-screen. P47898. HTR5A agonist assay, luminescence, cell-based. activation, % at 9.3 µM. hit rate 0.61% among 340,000; in the data active means activation mostly above about 9.5%, no sharp cut-off; inactive means mostly below about 7.6%;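 further: 0% = cells with vehicle only and 100% = reference agonist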
MOR-DOR inv ag: inverse agonist of human OPRM1-OPRD1 heterodimerization | inhibition, % at 9.3 µM | hit rate 0.21% among 340,000 | cell-based MOR-DOR heterodimer luminescence, inverse agonism | P35372+P41143 | AID 504357; in the data active means inhibition above about 22%, passing the limit was not always enough;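 further: 0% = cells with DMSO and 100% = wells without cells with DMSO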
MIN6 prolif-2: confirmation of inducers of beta-cell replication in MIN6 cells | shares compounds with MIN6 prolif-1 | MIN6 beta-cell proliferation, ATPlite luminescence, 48 h; cells kept in 0.2% serum; scaled between 0.2% and 10% serum | proliferation increase, % at 50 µM | 920 tested, under 10 active | AID 463095;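 active means proliferation increase above 40% at any of the four tested concentrations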
The depositor's hits bear a star; · = no result shown. Rows were chosen to be rich in hits. Some 1.7% of all compounds tested hit in one or more screens of this group.

SMILES	MOR-DOR ag	MIN6 prolif-1	V-ATPase pH	HTR5A inv ctr	HTR5A ag	MOR-DOR inv ag	MIN6 prolif-2
Cc1cccn2c(=O)c(/C=C(\C#N)C(=O)NC3CCS(=O)(=O)C3)c(Oc3ccc(F)cc3)nc12 (stereo not drawn)	1.3	-0.3	4.1	-14.7	7.8	-8.9	·
CCOC(=O)c1c(N)sc2c1CCN(CCc1ccccc1)C2	-1.0	7.5*	1.5	10.6	-2.8	4.8	-6.4
CN1CCC(N(CCc2ccccc2)C(=O)CCC(=O)O)CC1	2.4	-1.6	-0.3	5.3	-1.4	-11.4	·
O=C(NCc1ccccn1)C1CCCN(S(=O)(=O)c2ccc(Br)cc2)C1 (stereo not drawn)	-2.0	5.8*	-0.4	-8.3	4.1	8.3	-0.4
Cc1nc(N2CCOCC2)nc(N2CCCCC2C)c1[N+](=O)[O-] (stereo not drawn)	1.1	8.1*	-0.6	-12.5	4.5	-5.2	-5.4
COc1cccc(-c2nnc3n2N=C(c2cc(OC)ccc2OC)CS3)c1	-2.7	8.0*	5.0	-9.5	6.2	13.8	-3.8
CCOC(=O)c1ccccc1NC(=O)CN(c1ccccc1C)S(C)(=O)=O	0.4	8.4*	1.6	-2.9	2.0	-2.2	-3.3
Nc1cc(=O)[nH]c(SCC(=O)c2ccc(F)cc2)n1	-2.0	8.3*	-1.7	-15.3	4.1	9.8	-0.4
C[C@@H]1C[C@@H]2OC(=O)[C@]3(C)[C@H]2[C@@H](OC3(C)O)[C@]2(C)C(=O)CC[C@H]12 (stereo partly drawn)	·	10.8*	·	·	·	·	0.5
CC(C)C[C@H](NC(=O)NCc1ccc(Cl)cc1)C(=O)O	-1.3	10.1*	5.6	10.5	-4.1	7.4	-1.7
Cc1ccc(C)c(S(=O)(=O)N/N=C/c2ccc(N(C)C)cc2)c1	0.0	2.6	4.5	-8.6	3.2	-0.2	·
CNCCCOc1cccc(OC(C)C)c1	-3.2	6.3*	-3.9	12.9	0.4	15.9	-1.0
COc1ccc(CC(=O)Nc2ccc(-c3nnc(-c4ccccc4)o3)cc2)cc1OC	12.4	1.4	7.5	-11.3	-1.3	-67.5	·
COc1ccccc1CCc1nnc(CCC(=O)N(C)Cc2cccc3ncccc23)o1	-0.4	0.6	2.9	-2.4	0.9	2.2	·
COc1ccc(/C=C2/SC(=S)N(Cc3ccccc3)C2=O)cc1O	-1.6	-6.6	-3.1	-9.0	2.3	9.2	·
NC(N)=N/N=C/c1cc([N+](=O)[O-])ccc1O	-2.3	0.0	2.5	20.5	-0.2	10.4	·
Cc1ccccc1N(C(=O)c1snc(C(N)=O)c1N)C(C(=O)NCC1CCCO1)c1ccc(N(C)C)cc1 (stereo not drawn)	-0.3	0.3	-1.1	5.8	-2.0	2.4	·
CO/N=C(/c1nonc1N)N1CCN(c2ccc([N+](=O)[O-])cc2)CC1	-1.1	10.8*	-1.0	-10.6	4.2	6.4	2.4
Cc1nc(/C(N)=N/OC(=O)c2c(-c3ccccc3Cl)noc2C)cs1	2.7	-2.7	-4.5	-1.0	6.9	-13.9	·
CCOc1nc(Nc2ccccc2F)nc(OCC)n1	-2.6	5.0*	0.2	2.6	-0.7	12.7	-2.2
O=C(NCc1ccc(F)cc1)c1ccc2c(c1)S(=O)(=O)c1ccccc1C2=O	0.8	8.1	-3.3	2.5	-0.9	-4.6	·
CC1CCN(CC(=O)Nc2nc(-c3ccccc3)cs2)CC1	7.9	6.2*	-1.3	-4.5	1.2	-39.5	-6.2
Cc1sc2ncnc(NC3CCN(Cc4ccccc4)CC3)c2c1C	·	-5.6	0.3	·	·	·	·
C[C@@H](O)C1NC(=O)[C@H](CCCCN)NC(=O)c2cc([N+](=O)[O-])cc(F)c2NCCCC[C@@H](C(N)=O)NC1=O (stereo partly drawn)	-1.1	9.7*	-3.2	-1.1	8.2	5.1	-2.9
Cc1cccc(OCc2n[nH]c(=S)n2Cc2ccccc2)c1	0.2	0.6	-2.1	33.4	-7.6	-0.9	·
SMILES	MOR-DOR ag	MIN6 prolif-1	V-ATPase pH	HTR5A inv ctr	HTR5A ag	MOR-DOR inv ag	MIN6 prolif-2
O=c1ccnc(SCc2ccccc2Cl)[nH]1	-2.9	-1.5	1.4	-8.2	0.5	13.2	·
CCOc1ccc(NC(=S)NC(=O)c2c(Cl)cnn2CC)c([N+](=O)[O-])c1	-0.7	-5.5	0.8	18.1	-6.7	4.0	·
COc1ccc(Cl)cc1C(=O)NNC(=O)COC(=O)CC(NC(C)=O)c1ccccc1 (stereo not drawn)	0.7	-1.9	3.3	-3.8	-1.4	-4.7	·
Cc1cc(C(=O)OCc2nc3ccccc3s2)c(C)o1	8.6	8.7*	2.4	18.7	-2.9	-48.7	-3.7
CC(C)N(C(=S)Nc1cccnc1)c1ccccc1	-2.3	0.1	-2.6	-6.2	2.1	11.5	·
CCc1nc2ccccc2c(C(=O)Nc2cc(C)ccc2C)c1C	-0.8	5.8*	-2.6	-12.1	3.3	3.8	-1.5
CN(C(=O)COC(=O)c1nn(C)c(=O)c2ccccc12)c1c(N)n(Cc2ccccc2)c(=O)[nH]c1=O	-3.9	-4.5	-3.1	14.3	-5.8	20.5	·
Cc1cccc2c1cnn2C(=O)CCC(=O)NCc1ccc(F)cc1	-2.7	-2.8	-0.1	-2.6	0.9	14.0	·
Cc1[nH]c2ccccc2c1C(=O)CSc1ncn[nH]1	-1.6	-1.6	-138.7	-7.6	-3.0	9.7	·
CN1CCN(c2nc(C#N)cc(-c3ccccc3)n2)CC1	-3.0	9.8*	-3.1	-5.2	2.4	14.7	-4.8
CC(C)Cc1cc(CN2CCC(CO)(Cc3cccc(C(F)(F)F)c3)CC2)[nH]n1	0.7	-5.7	-0.5	-40.0	-0.3	-3.5	·
COc1ccc(C2CC(c3ccccc3)=NN2C(=O)CN2CCN(Cc3ccccc3)CC2)cc1 (stereo not drawn)	3.0	-6.2	0.9	7.8	2.8	-16.1	·
CCc1ccc(CNC(=O)C(=O)NCC2CCCO2)cc1 (stereo not drawn)	0.7	-1.6	-3.4	-5.5	2.0	-3.2	·
O=C(CN1CCCC1)Nc1c(C(=O)C2CC2)oc2ccccc12	2.0	7.1*	-0.9	-20.8	-4.1	-9.9	-4.0
CCOC(=O)c1c(C)[nH]c(C)c1C(=O)COC(=O)c1cccc(S(=O)(=O)NC)c1	0.0	11.4*	0.8	15.3	0.7	0.1	-0.3
CC(=O)OCc1nc2ccccc2s1	1.6	-1.1	14.8	-15.9	3.6	-8.7	·
Cc1ccc(S(=O)(=O)N2CCOCC2)cc1NC(=O)CSc1nnnn1C	-2.8	-3.1	-1.9	-6.1	-0.8	13.4	·
C=CCn1c(O)c(N=Nc2ccccc2)c2ccccc21	-4.2	0.2	-8.0	-15.2	-3.7	20.9	·
NC(=O)c1cc([N+](=O)[O-])c(Cl)cc1NCc1cccnc1	-0.6	12.2*	0.0	-26.7	9.9	3.3	6.0
